From PubChem BioAssay
Hits are enriched below; roughly 2.7% of the tested compounds scored in any of these assays.
S2 tox: Viability Counterscreen for Primary qHTS for Inhibitors of ATXN expression; S2 cells (HEK-293 line with an ATXN2-luciferase reporter) viability, CellTiter-Fluor protease fluorescence, 24 h; Potency, µM (top dose mostly 56.7 µM), hits mostly cytotoxic; hit rate 0.49% among 400,000; note: nearly all actives have a fitted effect of over 40% in size
TGFb SMAD3 inh: qHTS for Inhibitors of TGF-b | HepG2 CAGA-GFP TGF-b/SMAD3 reporter, GFP fluorescence, 18 h; TGF-beta stimulated, 500 pg/mL final | Potency, µM (highest dose often 46.1 µM), hits mostly inhibitors | hit rate 1.2% among 410,000; note: nearly all actives have a fitted effect of over 65% in size
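GFP signal (ex488/em500-530) from TGF-beta-stimulated HEPG2 CAGA-GFP cells, 500 pg/mL final, 18 h at 37 degrees C in DMEM plus 1% FBS, normalized to unstimulated and DMSO-stimulated controls.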
ATXN2 expr inh: Primary qHTS for Inhibitors of ATXN expression; HEK-293 ATXN2-luciferase reporter, luminescence, 24 h; Potency, µM (highest dose often 57 µM), actives largely listed as inhibitors; hit rate 0.72% among 360,000; AID 1745845, 2022; note: nearly all actives have a fitted effect of over 55% in size
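qHTS (up to 57 uM final) was run with 24 h compound exposure of reporter cells at 37 °C. Each well was multiplexed: SteadyGlo luminescence measured ATXN2-luciferase expression after a fluorogenic Gly-Phe-AFC viability readout (25 uM final).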
12-LOX inh: Primary qHTS assay for inhibitors of human arachidonate 12S-lipoxygenase (ALOX12): Round 2; Polyunsaturated fatty acid lipoxygenase ALOX12 (Homo sapiens), P18054; Potency, µM (top dose mostly 108 µM), most hits filed as inhibitors; purified 12hLO, xylenol orange hydroperoxide absorbance; hit rate 1.1% among 580,000
Target sequence (P18054 whole entry, looked up): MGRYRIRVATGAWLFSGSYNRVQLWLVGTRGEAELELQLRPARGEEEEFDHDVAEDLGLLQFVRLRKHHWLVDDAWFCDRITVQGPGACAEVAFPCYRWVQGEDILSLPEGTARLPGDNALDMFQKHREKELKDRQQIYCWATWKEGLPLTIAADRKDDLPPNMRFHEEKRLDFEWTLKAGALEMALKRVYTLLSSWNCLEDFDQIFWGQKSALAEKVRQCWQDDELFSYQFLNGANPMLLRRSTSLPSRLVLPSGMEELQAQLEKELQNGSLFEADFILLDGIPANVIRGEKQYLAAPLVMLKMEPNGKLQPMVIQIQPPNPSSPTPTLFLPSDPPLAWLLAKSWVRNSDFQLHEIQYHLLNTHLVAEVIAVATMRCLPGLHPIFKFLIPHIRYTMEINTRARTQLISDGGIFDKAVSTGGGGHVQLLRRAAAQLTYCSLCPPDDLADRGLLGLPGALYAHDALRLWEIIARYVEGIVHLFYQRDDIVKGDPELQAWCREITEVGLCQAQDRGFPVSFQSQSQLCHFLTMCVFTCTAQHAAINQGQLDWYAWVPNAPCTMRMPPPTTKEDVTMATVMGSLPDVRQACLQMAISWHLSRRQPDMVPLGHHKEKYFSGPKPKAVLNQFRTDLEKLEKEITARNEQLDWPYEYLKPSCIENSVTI
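Purified human 12hLO at 150 nM in 25 mM Hepes, 0.01% Triton X-100, pH 7.0, preincubated 15 min at room temperature with compound. Reaction started with 40 uM arachidonic acid, 30 min at room temperature. Hydroperoxide measured by Fe-xylenol orange, 573/405 nm absorbance ratio.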
HepG2 tox-1: qHTS for Inhibitors of TGF-b: Cytotox Counterscreen; HepG2 CAGA-GFP viability, ATP luminescence, 18 h; Potency, µM (doses to about 46.1 µM), actives largely listed as cytotoxic; hit rate 0.76% among 410,000
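HepG2 CAGA-GFP cells (1000/well, DMEM with 1% FBS) received compound, then TGF-beta at 500 pg/mL final, and were incubated 18 hours at 37 degrees C. Viability was read by CellTiter-Glo luminescence. Media-only wells were set as complete cell-killing and DMSO as no toxicity.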
TGFb confirm: qHTS for Inhibitors of TGF-b: Confirmation of Cherry Picks | shares compounds with TGFb SMAD3 inh | HepG2 CAGA-GFP TGF-b reporter, GFP fluorescence, 18 h; cells stimulated with TGF-beta, 500 pg/mL | Potency, µM (top dose mostly 46.1 µM), hits mostly inhibitors | hit rate 63% among 1,600 | AID 720534, 2013; note: nearly all actives have a fitted effect of over 65% in size
HepG2 tox-2: qHTS for Inhibitors of TGF-b: Cytotox Counterscreen for Cherry Picks | shares compounds with TGFb SMAD3 inh | HepG2 CAGA-GFP viability, ATP luminescence, 18 h; cells stimulated with TGF-beta, 500 pg/mL | Potency, µM (highest dose often 46.1 µM), hits mostly inhibitors | hit rate 27% among 1,600; note: nearly all actives have a fitted effect of over 70% in size
CCL64 TGFb inh: qHTS for Inhibitors of TGF-b: CCL64 Cells Orthogonal Assay for Cherry Picks; shares compounds with TGFb SMAD3 inh; Potency, µM (highest dose often 46.1 µM), usual class: inhibitors; AID 720536, 2013; CCL64 CAGA-GFP reporter, TGF-b stimulated, GFP fluorescence, 18 h; hit rate 41% among 1,600; note: nearly all actives have a fitted effect of over 65% in size
COP TGFb inh: qHTS for Inhibitors of TGF-b: Hit Validation in HepG2 Cells using COP promoter; shares compounds with TGFb SMAD3 inh; HepG2 COP-GFP TGF-b reporter, GFP fluorescence, 18 h; cells stimulated by added recombinant TGF-beta; Potency, µM (doses to about 46.1 µM), usual class: inhibitors; hit rate 3% among 1,600; AID 720537, 2013; note: nearly all actives have a fitted effect of over 70% in size
Hits are given with their value; . = inactive; ? = inconclusive; / = no result shown; ! = not active in a repeat; [ ] = dose if it differs, or a comment. Calls come from the whole dose curve; as a rule, active = well fitted curve in the direction sought with a large enough effect; inconclusive = small, poorly fitted or top-dose-only effect, or another doubt; inactive = no such curve, though single readings can be large; an effect the other way counts as inactive or inconclusive.

SMILES	S2 tox	TGFb SMAD3 inh	ATXN2 expr inh	12-LOX inh	HepG2 tox-1	others
CCOC(=O)c1ccc(N2C(=O)c3n[nH]c(-c4cccs4)c3C2c2ccc(OC)cc2OC)cc1 (stereo not drawn)	.	5.01µM	.	.	.
Cc1ccc(-c2nc(CN3C(=O)CN=C(c4ccccc4)c4ccccc43)c(C)o2)cc1	.	.	.	.	.
CCOC(=O)c1c(C)n(Cc2ccccc2)c2ccc(OC)cc12	/	/	/	.	/
CC12CCC3c4ccc(OP(=O)(N5CC5)N5CC5)cc4CCC3C1CCC2=O (stereo not drawn)	.	.	.	.	.
C=CCn1c(O)c(C(C)=Nc2cccc(C(=O)O)c2)c(=O)[nH]c1=O	.	.	.	.	.
CSCCC(c1nnnn1-c1ccc2c(c1)OCCO2)N1CCC(n2c(=O)[nH]c3ccccc32)CC1 (stereo not drawn)	?	?	?	.	.
COc1cccc2c1C(=O)c1c(O)c3c(c(O)c1C2=O)CC(O)(C(C)=NO)CC3OC1CC(N)C(O)C(C)O1 (stereo not drawn)	?	6.31µM	1.58µM	.	.
COc1ccc(-c2ccc3c(c2)CN(c2cccc(Cl)c2)Cc2cnnn2-3)cc1	.	.	.	17.8µM	.
O[C@H]1[C@H](NCc2ccncc2)[C@H]2CO[C@H](O2)[C@@H]1N1CCOCC1	/	/	/	.	/
CCn1cc(C(=O)OC(C)C(=O)NC(=O)NC(C)(C)C)c2ccccc21 (stereo not drawn)	/	/	/	.	/
CCCCn1nnnc1C(c1cccc2ccccc12)N1CCC2(CC1)C(=O)NCN2c1ccccc1 (stereo not drawn)	?	18µM	.	.	.	TGFb confirm=15µM;HepG2 tox-2=?;CCL64 TGFb inh=?;COP TGFb inh=.
COc1cc2c(cc1Oc1ccccc1)NC(=O)C21CCN(Cc2nccn2C)CC1	/	/	/	.	/
CNCC(N)C(=O)O (stereo not drawn)	/	/	/	.	/
COc1ccccc1-c1cc([C@H]2CN3CC[C@H]2C[C@@H]3COC(=O)Nc2ccc(C(C)C)cc2)nc(C)n1	/	/	/	44.7µM	/
COc1cccc(C(c2nnnn2Cc2ccccc2)N2CCC(n3c(=O)[nH]c4ccccc43)CC2)c1OC (stereo not drawn)	?	?	?	.	.
O=C1NC(=O)N(c2ccc(Br)cc2)C(=O)/C1=C/c1ccsc1	?	.	/	?	.
Cc1nn(-c2ncnc3nc[nH]c23)c2c1C(c1c(Cl)cccc1Cl)SCC(=O)N2 (stereo not drawn)	/	/	/	.	/
C=CCn1c(O)c(C(C)=NCc2cc(OC)cc(OC)c2)c(=O)[nH]c1=O	.	.	?	.	7.1µM
COc1ccc(CN2Cc3cnnn3-c3ccccc3C2C#N)cc1 (stereo not drawn)	/	?	?	?	11µM
CN(CC1CCCCC1)C1CCc2ccccc2C1 (stereo not drawn)	/	/	/	.	/
O=[N+]([O-])c1ccc(NCCNS(=O)(=O)c2ccccc2)c2ncccc12	/	/	/	.	/
Cc1ccc(-c2cc(-c3ccc(C)cc3)[n+](-c3ccc(C(=O)[O-])cc3)c(-c3ccc(C)cc3)c2)cc1	.	.	.	?	.
C[C@H]1CCCC=CC2C[C@H](O)C[C@@H]2[C@H](O)C=CC(=O)O1 (stereo partly drawn)	/	0.13µM	?	.	.
Cc1ccc(-c2cc(-c3ccc(C)cc3)[n+](C)o2)cc1	.	7.1µM	.	.	.
O=C1NC(=O)N(c2cccc(Br)c2)C(=O)/C1=C/c1ccsc1	.	.	.	44.7µM	.
SMILES	S2 tox	TGFb SMAD3 inh	ATXN2 expr inh	12-LOX inh	HepG2 tox-1	others
COc1ccc(CC(N)c2csc(NC(=O)Nc3ccccc3Oc3ccccc3)n2)cc1 (stereo not drawn)	/	?	?	?	10µM
Cc1cnc(SCc2ccccn2)nc1C1CCCN(C(=O)c2cccc(-c3cccc(F)c3)c2)C1 (stereo not drawn)	32µM	/	/	?	/
O=C1NCN(c2ccccc2)C12CCN(C(c1ccccc1)c1nnnn1C1CCCC1)CC2 (stereo not drawn)	?	11µM	.	?	.	TGFb confirm=?;HepG2 tox-2=.;CCL64 TGFb inh=21µM;COP TGFb inh=.
C=CCN(C)C(=O)[C@H]1CN2CCC1C[C@@H]2Cn1cc(CCO)nn1 (stereo partly drawn)	/	/	/	.	/
O=C(C1CCCCC1)N1Cc2ccccc2-n2nncc2C1	.	.	.	.	.
CC(C)c1ccc(-n2c(O)c(/C=N/NC(=O)c3ccccc3O)c(=O)[nH]c2=S)cc1	.	.	.	39.8µM	.
COc1ccc(CN2Cc3cnnn3-c3ccccc3C2c2ccccc2)cc1 (stereo not drawn)	.	.	.	.	.
O=c1[nH]c2ccccc2n1C1CCN(C(CCc2ccccc2)c2nnnn2C2CCCC2)CC1 (stereo not drawn)	?	?	25µM	.	.
c1ccc(C2c3ccccc3-n3nncc3CN2CC2CCCCC2)cc1 (stereo not drawn)	.	11µM	.	.	.	TGFb confirm=18µM;HepG2 tox-2=?;CCL64 TGFb inh=26µM;COP TGFb inh=.
CCCNC1CCc2ccccc2C1 (stereo not drawn)	/	/	/	.	/
CC(C)(C)c1cc2c(c(C(C)(C)C)c1)Oc1cc(C#N)c(C#N)cc1O2	/	/	/	.	/
COc1ccc(C(c2nnnn2C2CCCCC2)N2CCC3(CC2)C(=O)NCN3c2ccccc2)cc1 (stereo not drawn)	?	?	?	.	.	TGFb confirm=?;HepG2 tox-2=.;CCL64 TGFb inh=18µM;COP TGFb inh=.
Cc1ccc(C)c(S(=O)(=O)N2[C@H]3CC[C@@H]2c2cnc(-c4ccc(F)cc4)nc2C3)c1	/	/	/	.	/
O=C1NC2C(=CC(O)C(O)C2O)c2cc3c(cc21)OCO3 (stereo not drawn)	?	?	0.95µM	.	.
c1ccc2c(CNC3CCCCCC3)c[nH]c2c1	28.2µM	?	20µM	.	.
